Source: the supplement of paper PMC10849652
The full data set covers some 7,900 targets. This sample favours those with a hit. About 0.6% of all pairs of compound and target were hits.

Experiments:
Experiment in all cases: log2 fold change, soluble protein after heating vs DMSO (PISA); higher = thermal stabilisation; K562 cells, 10 uM, 30 min; active = over 0.2 and 3.5 SD of the protein, either way, in both replicates (recomputed)
[1] = compound: C1=CC=C(C=C1)[C@H](COC2=CC3=C(C=C2)NC(=O)N3)NC(=O)C4=CC=CN(C4=O)CC5=CC(=C(C=C5)F)F
In short: (§1)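 K562 cells at 2×10^6 cells/mL were given 10 μM compound for 30 min. Aliquots then went through 3 min of heating across 48°C-58°C, were pooled, and were extracted in PBS with 0.5% NP-40 at 4°C, and the supernatant after 21,000xg for 90 min was quantified by TMTpro 16plex LC-MS/MS with channel sums equalised. Thermal stability relative to control samples, from duplicates, is given as log2 fold change.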

[2] = compound: CC1=C(SC2=C1C(=N[C@H](C3=NN=C(N32)C)CC(=O)N)C4=CC=C(C=C4)Cl)C
In short: as §1

[3] = compound: CC1=C2C(=CC=C1)N=C(N(C2=O)C3=CC=CC=C3C)CN4C=NC5=C(N=CN=C54)N
In short: as §1

[4] = compound: Cc1sc2c(c1C)C(c1ccc(Cl)cc1)=N[C@@H](CC(=O)OC(C)(C)C)c1nnc(C)n1-2
In short: as §1

[5] = compound: c1ccc([C@@H]2C[C@H]2NC2CCNCC2)cc1
In short: as §1

Measured: log2 fold change

LUC7L3 (UniProt O95232)
inactive: [1] 0.002 | [2] -0.021 | [3] 0.023 | [4] 0.021 | [5] 0.028

MARK2 (UniProt E9PC69)
inactive: [1] -0.029 | [2] 0.038 | [3] 0.174 | [4] 0.126 | [5] -0.052

IGF2R (UniProt P11717)
inactive: [1] 0.013 | [2] 0.007 | [3] -0.008 | [4] 0.001 | [5] -0.002

LTN1 isoform 3 (UniProt O94822)
inactive: [1] -0.058 | [2] 0.015 | [3] 0.08 | [4] -0.003 | [5] -0.005

MDC1 (UniProt Q14676)
inactive: [1] -0.005 | [2] -0.045 | [3] -0.092 | [4] 0.068 | [5] 0.04

LARP7 isoform 3 (UniProt Q4G0J3)
inactive: [1] 0.018 | [2] -0.032 | [3] 0.045 | [4] -0.048 | [5] 0.027

LSS (UniProt P48449)
Chain of UniProt P48449 (P48449 whole entry, looked up): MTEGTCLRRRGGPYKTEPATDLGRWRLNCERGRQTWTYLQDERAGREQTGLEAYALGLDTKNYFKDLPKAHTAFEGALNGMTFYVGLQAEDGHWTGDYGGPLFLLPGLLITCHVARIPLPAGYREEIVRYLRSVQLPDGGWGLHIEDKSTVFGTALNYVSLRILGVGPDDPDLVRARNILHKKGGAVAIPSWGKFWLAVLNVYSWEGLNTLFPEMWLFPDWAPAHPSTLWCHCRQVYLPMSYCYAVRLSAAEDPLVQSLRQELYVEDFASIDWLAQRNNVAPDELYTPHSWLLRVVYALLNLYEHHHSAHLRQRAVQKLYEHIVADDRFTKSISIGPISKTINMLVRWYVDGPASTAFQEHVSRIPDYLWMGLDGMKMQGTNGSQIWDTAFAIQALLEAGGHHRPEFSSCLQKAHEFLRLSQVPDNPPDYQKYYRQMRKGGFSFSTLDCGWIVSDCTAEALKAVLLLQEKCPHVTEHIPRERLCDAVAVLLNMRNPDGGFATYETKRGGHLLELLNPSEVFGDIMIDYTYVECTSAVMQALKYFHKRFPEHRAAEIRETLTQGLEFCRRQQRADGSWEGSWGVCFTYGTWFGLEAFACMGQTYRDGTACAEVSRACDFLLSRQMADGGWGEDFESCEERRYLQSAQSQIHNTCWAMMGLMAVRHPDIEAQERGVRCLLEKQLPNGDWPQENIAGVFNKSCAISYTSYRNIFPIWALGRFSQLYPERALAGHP
inactive: [1] -0.077 | [2] 0.059 | [3] 0.127 | [4] -0.018 | [5] 0.087

MAPKAPK3 (UniProt Q16644)
Chain of UniProt Q16644 (Q16644 whole entry, looked up): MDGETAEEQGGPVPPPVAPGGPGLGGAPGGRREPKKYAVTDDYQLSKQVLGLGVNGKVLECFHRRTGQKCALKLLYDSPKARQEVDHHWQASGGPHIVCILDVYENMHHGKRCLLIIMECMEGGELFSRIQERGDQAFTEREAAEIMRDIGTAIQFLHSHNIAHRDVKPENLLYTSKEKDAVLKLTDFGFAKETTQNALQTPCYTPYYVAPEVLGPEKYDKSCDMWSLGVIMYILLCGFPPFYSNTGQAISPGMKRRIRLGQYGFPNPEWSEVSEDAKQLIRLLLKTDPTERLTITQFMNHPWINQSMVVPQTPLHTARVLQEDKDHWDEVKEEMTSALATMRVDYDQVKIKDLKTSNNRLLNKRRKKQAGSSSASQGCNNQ
inactive: [1] -0.122 | [2] 0.013 | [3] 0.027 | [4] -0.034 | [5] -0.109

LPGAT1 (UniProt Q92604)
inactive: [1] -0.068 | [2] -0.136 | [3] -0.02 | [4] 0.086 | [5] 0.074

KEL (UniProt P23276)
inactive: [1] -0.067 | [2] 0.003 | [3] 0.017 | [4] 0.019 | [5] 0.067

MAPKAPK5 (UniProt Q8IW41)
Chain of UniProt Q8IW41 (Q8IW41 whole entry, looked up): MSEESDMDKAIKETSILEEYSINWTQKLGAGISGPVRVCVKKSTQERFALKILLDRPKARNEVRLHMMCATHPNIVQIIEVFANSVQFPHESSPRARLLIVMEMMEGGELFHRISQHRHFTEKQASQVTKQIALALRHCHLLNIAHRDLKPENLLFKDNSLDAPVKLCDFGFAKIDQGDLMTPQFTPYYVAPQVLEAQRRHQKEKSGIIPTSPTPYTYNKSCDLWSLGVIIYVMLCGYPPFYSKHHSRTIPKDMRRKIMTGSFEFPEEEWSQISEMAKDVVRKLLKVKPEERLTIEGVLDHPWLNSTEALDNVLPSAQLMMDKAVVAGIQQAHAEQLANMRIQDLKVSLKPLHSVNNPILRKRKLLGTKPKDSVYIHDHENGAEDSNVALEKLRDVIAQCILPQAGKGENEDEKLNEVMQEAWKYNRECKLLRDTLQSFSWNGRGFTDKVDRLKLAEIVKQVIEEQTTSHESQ
inactive: [1] 0.042 | [2] 0.001 | [3] 0.015 | [4] -0.069 | [5] -0.009

MAGEA9 (UniProt P43362)
Chain of UniProt P43362 (P43362 whole entry, looked up): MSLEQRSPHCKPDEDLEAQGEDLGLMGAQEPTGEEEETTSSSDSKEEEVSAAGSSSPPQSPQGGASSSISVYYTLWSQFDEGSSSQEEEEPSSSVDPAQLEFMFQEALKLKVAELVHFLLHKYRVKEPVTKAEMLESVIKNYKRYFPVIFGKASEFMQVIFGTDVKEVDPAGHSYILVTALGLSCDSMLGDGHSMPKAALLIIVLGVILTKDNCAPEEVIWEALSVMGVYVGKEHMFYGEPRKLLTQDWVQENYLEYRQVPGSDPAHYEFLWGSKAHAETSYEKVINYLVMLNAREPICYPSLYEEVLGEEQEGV
inactive: [1] 0.046 | [2] -0.03 | [3] 0.047 | [4] -0.055 | [5] -0.067

MIEF1 (UniProt Q9NQG6)
Chain of UniProt Q9NQG6 (Q9NQG6 whole entry, looked up): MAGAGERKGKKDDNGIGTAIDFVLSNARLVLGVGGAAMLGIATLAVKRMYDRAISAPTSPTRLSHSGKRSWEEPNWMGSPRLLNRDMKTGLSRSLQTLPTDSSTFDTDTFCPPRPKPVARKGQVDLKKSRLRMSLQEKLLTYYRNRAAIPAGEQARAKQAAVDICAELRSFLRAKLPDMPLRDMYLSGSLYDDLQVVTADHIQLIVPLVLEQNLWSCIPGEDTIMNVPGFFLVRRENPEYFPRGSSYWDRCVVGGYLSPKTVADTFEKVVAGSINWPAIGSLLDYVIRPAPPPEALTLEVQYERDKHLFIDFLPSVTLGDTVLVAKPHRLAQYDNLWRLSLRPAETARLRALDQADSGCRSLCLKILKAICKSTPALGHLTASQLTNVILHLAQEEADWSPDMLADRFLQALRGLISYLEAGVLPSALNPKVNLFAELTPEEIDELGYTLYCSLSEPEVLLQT
inactive: [1] -0.043 | [2] 0.053 | [3] 0.047 | [4] -0.024 | [5] -0.054

IPO9 (UniProt Q96P70)
inactive: [1] 0.018 | [2] 0.063 | [3] 0.014 | [4] -0.01 | [5] 0.079

LUC7L2 (UniProt Q9Y383)
Chain of UniProt Q9Y383 (Q9Y383 whole entry, looked up): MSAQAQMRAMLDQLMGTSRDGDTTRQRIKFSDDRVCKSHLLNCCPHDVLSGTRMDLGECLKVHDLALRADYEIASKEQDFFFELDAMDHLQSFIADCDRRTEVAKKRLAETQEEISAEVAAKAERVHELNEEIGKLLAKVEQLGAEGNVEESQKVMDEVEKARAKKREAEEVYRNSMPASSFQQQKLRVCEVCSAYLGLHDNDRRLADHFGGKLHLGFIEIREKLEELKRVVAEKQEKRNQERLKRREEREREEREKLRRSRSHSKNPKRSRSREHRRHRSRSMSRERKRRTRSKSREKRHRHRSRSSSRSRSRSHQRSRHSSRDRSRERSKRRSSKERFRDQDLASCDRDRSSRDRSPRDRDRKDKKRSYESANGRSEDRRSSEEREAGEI
inactive: [1] 0.023 | [2] -0.044 | [3] 0.036 | [4] 0.006 | [5] 0.014

LRPPRC (UniProt P42704)
inactive: [1] -0.312 | [2] -0.059 | [3] 0.257 | [4] -0.031 | [5] -0.05

MAPK14 (UniProt Q16539)
Chain of UniProt Q16539 (Q16539 whole entry, looked up): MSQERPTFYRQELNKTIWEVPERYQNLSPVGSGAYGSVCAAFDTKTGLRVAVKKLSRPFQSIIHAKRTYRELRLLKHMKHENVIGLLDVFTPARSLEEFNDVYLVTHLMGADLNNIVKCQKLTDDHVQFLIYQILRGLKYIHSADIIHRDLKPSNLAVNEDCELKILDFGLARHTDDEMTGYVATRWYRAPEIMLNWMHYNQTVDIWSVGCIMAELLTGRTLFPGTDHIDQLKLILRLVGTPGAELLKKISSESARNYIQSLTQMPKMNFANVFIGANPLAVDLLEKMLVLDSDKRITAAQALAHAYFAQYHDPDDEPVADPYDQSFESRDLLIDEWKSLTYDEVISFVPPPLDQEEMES
inactive: [1] -0.01 | [2] 0.153 | [3] 0.061 | [4] -0.03 | [5] -0.089

KHDRBS1 (UniProt Q07666)
Chain of UniProt Q07666 (Q07666 whole entry, looked up): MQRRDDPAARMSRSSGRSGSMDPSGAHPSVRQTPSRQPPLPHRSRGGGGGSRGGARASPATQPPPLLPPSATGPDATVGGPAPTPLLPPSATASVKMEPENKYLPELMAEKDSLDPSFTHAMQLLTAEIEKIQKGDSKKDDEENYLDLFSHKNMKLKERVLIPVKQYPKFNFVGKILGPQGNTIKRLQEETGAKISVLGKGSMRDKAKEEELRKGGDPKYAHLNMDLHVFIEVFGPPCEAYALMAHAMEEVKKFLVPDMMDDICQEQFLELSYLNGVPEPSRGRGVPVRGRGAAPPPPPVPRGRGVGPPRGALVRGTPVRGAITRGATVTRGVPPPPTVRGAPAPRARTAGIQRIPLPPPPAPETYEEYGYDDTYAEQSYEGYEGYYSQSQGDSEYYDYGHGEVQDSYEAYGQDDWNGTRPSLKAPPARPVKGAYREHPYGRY
inactive: [1] -0.038 | [2] -0.018 | [3] -0.025 | [4] 0.055 | [5] -0.021

KPNB1 (UniProt Q14974)
inactive: [1] -0.035 | [2] -0.018 | [3] -0.024 | [4] 0.001 | [5] -0.021

KLHL18 (UniProt O94889)
Chain of UniProt O94889 (O94889 whole entry, looked up): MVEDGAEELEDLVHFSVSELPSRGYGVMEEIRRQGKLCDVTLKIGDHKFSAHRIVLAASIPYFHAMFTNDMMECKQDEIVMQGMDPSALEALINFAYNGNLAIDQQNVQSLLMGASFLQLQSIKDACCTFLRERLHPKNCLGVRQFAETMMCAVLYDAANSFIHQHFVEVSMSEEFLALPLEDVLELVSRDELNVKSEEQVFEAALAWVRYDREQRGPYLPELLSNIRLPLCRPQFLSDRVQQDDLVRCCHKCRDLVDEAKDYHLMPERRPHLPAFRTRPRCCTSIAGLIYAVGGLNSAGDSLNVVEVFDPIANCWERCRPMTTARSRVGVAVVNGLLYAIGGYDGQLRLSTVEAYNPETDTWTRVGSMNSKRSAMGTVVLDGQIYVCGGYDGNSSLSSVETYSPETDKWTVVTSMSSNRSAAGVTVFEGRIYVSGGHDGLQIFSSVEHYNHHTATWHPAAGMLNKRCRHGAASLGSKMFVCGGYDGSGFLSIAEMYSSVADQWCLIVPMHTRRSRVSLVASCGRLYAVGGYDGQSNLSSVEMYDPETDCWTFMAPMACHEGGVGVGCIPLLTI
inactive: [1] 0.014 | [2] 0.101 | [3] 0.135 | [4] 0.017 | [5] -0.021

LRRFIP1 (UniProt Q32MZ4)
inactive: [1] 0.019 | [2] 0.036 | [3] -0.016 | [4] 0.023 | [5] 0.011

LARP4 isoform 4 (UniProt Q71RC2)
inactive: [1] 0.069 | [2] -0.071 | [3] 0 | [4] 0.093 | [5] 0.036

ILK (UniProt Q13418)
inactive: [1] -0.081 | [2] 0.017 | [3] 0.132 | [4] 0.053 | [5] -0.087

LONP2 (UniProt Q86WA8)
Chain of UniProt Q86WA8 (Q86WA8 whole entry, looked up): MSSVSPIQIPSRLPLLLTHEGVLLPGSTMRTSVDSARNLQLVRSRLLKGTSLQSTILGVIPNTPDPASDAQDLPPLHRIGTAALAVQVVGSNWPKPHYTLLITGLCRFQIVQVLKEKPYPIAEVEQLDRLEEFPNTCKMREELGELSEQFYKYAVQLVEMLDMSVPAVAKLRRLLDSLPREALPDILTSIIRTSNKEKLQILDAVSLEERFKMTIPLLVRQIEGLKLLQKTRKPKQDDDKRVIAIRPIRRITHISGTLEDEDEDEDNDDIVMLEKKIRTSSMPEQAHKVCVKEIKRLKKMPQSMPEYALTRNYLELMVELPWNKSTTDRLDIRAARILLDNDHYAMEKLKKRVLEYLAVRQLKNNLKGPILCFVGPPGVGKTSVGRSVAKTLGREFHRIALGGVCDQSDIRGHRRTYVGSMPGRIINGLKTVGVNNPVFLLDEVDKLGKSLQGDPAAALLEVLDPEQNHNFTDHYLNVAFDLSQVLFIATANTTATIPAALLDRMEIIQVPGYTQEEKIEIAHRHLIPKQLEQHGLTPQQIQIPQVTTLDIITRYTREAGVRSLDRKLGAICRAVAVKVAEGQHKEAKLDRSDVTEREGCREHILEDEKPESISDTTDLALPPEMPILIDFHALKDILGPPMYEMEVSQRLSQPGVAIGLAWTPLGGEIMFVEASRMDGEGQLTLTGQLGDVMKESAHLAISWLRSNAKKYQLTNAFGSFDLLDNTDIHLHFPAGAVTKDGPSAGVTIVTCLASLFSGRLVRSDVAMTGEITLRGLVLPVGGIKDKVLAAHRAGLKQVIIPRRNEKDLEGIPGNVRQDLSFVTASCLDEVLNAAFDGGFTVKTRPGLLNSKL
inactive: [1] -0.036 | [2] 0.009 | [3] 0.02 | [4] 0.009 | [5] -0.147
